A selection: hits, their analogues and other compounds. The true share with any hit is near 3.3%.
PERK inhibitor: block of dimerizer-induced PERK translation repression, primary screen, PERK inhibitor project, CHO PERK-DD cells, SEAP luminescence, HTS; 0.17% of 220,000 active; inhibition, % at 5.6 µM; AID 1416, 2008; Eukaryotic translation initiation factor 2-alpha kinase 3 (Homo sapiens), Q9NZJ5; CHO PERK-DD fusion, SEAP luminescence translation reporter;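 active = inhibition above the mean inhibition of all tested compounds plus 3 SD, set separately per screening campaign, cut at about 2.9% in these data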;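 also: PERK kinase domain activated by AP20187 dimerizer at 100 nM; 0% = DMSO with dimerizer and 100% = rapamycin at 8.4 µM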
ROMK primary: ROMK potassium channel modulators, primary screen, cell-based, thallium flux, MLSMR library | Tet-inducible ROMK, thallium flux fluorescence; actives lie on both sides | 2% of 130,000 active | AID 1918, 2009 | B-score at 10 µM | ATP-sensitive inward rectifier potassium channel 1 (Homo sapiens), P48048;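 active = signal ratio slope over the read window, or its plate-corrected B-score, at least 3 SD from the plate mean, either direction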;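 also: B-score of the F/F0 ratio slope over 7 to 12 s after thallium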
Target sequence (P48048 whole entry, looked up): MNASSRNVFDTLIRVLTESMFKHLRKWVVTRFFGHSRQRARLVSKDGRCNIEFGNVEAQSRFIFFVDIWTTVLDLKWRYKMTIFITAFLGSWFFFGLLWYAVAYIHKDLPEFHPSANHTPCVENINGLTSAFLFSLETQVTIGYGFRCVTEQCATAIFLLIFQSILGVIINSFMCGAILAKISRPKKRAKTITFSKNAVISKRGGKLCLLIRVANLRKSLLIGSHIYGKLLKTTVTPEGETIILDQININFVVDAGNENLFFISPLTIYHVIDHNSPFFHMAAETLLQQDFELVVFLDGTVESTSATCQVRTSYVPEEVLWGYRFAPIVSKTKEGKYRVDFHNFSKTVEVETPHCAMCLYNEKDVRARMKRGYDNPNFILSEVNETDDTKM
WT yeast gro inh: growth inhibition of WT strain, primary screen, mitochondrial fusion inhibitor project, WT and mutant strains, chemical genetic; mitochondrial fusion phenotypic screen; inhibition, % at 10 µM; 2.1% of 190,000 active; AID 1362, 2008; in the data active = inhibition above about 58%; tested in S. cerevisiae
Arbovirus inh: antivirals against arbovirus infection, primary screen, cell-based, full library, 10K replicate subset; AID 1251, 2008; 0.37% of 200,000 active; inhibition, % at 10 µM; arbovirus infection cell-based antiviral screen; in the data active = inhibition above about 30%
The depositor's hits bear a star; . = not tested or not shown.

SMILES	PERK inhibitor	ROMK primary	WT yeast gro inh	Arbovirus inh
CC(C)=CCc1c(O)c(CC=C(C)C)c2c(c1O)C(=O)CC(c1ccc(O)cc1)O2 (centres undefined)	1	.	91*	-5
Cc1nn2c(-c3ccccn3)ccnc2c1Br	1	0.38	-1	3
CC(C)(C)c1nc(NC(=O)Nc2ccccc2)sc1Br	2	0.17	59*	-17
CN1CCN(Cn2cc(/C=C/C(=O)c3ccccc3)c3ccccc32)CC1	0	0.36	27	0
O=C1c2ccccc2NC(c2ccc(-c3ccc(Br)cc3)o2)N1O (centres undefined)	0	.	0	-35
C/C(=N\Nc1nc2ccccc2[nH]1)c1cc2ccccc2o1	-1	.	60*	-30
CCCCCCCCCc1nc2sc3c(c2c(=O)n1NC(=O)c1ccccc1[N+](=O)[O-])CC(C)(C)OC3	-1	0.14	71*	-32
N#CC1=C(N)C(C#N)(C#N)C(c2cccnc2)C2CCCC=C12 (centres undefined)	0	.	-2	17
CCNC(=S)N/N=C/c1cccc(OCc2c(F)cccc2Cl)c1	0	.	69*	3
Cn1cnnc1Sc1ccc(/C=C/C(=O)c2ccc(O)cc2)cc1[N+](=O)[O-]	0	0.94	-50	-4
COc1cc(/C=C2/C(=O)NN(c3cccc(C)c3)C2=O)cc([N+](=O)[O-])c1O	1	0.51	1	-28
O=C(/C=C/c1cccs1)NC(=S)NNC(=O)c1ccccc1O	0	3.1*	30	-26
Cc1ccccc1Nc1c(-c2ccccn2)nc2ccccn12	0	-1.1	64*	-29
CC(C)CCn1c(=O)c2ccccc2c2ccccc2c1=O	1	-0.17	59*	-7
COc1ccc(/C=C/c2nc(-c3ccccc3O)n[nH]2)cc1OC	1	.	20	30*
CCN(CC)c1nc2ccccc2c(N)c1-c1ccccc1	0	.	11	-23
CCOC(=O)C1(CC2CC2)CCN(C(=O)c2ocnc2C)CC1	1	0.4	4	4
O=S(=O)(NCCSc1ccccc1)c1cccs1	1	.	1	12
Clc1ccc(Cn2c(-c3cccnc3Cl)nc3ccccc32)c(Cl)c1	1	0.16	9	-18
Cc1cc(NC(=O)CSc2cn(C)c3ccccc23)no1	1	.	6	3
C/C(=N\Nc1nc2ccccc2[nH]1)c1ccc2c(c1)OCO2	-1	-0.071	16	36*
CCC(C)(C#CCN1CCCCC1)OCCC#N (centres undefined)	1	0.52	-1	1
Cc1ccc(O)c(-c2cc(C(F)(F)C(F)F)[nH]n2)c1	2	-0.29	0	34*
Cc1ccc(C(c2nnnn2Cc2cccs2)N2CCN(Cc3ccc4c(c3)OCO4)CC2)cc1 (centres undefined)	0	-2.1*	6	0
CCOC(=O)c1cnc2c(-c3ccc(F)cc3)cnn2c1C(F)(F)F	1	-2.3	2	62*
SMILES	PERK inhibitor	ROMK primary	WT yeast gro inh	Arbovirus inh
COc1ccc(Br)cc1CNC(=O)CCCc1cn(C)c2ccccc12	-1	-0.04	7	-1
CC(C)NC(=S)N/N=C/C1=CCC2CC1C2(C)C (centres undefined)	0	-0.054	73*	28
O=C(CNC(=O)c1ccccc1)OCc1cc(=O)n2cc(Br)ccc2n1	1	0.17	-33	2
Clc1ccc(OCc2cn3cccnc3n2)c2ncccc12	-1	0.039	-2	-4
Cc1ccc2nc(-c3ccccn3)c(Nc3ccccc3C)n2c1	-2	-0.61	76*	-27
Cc1ccc(C(=O)C2=C(O)C(=O)N(c3ncccn3)C2c2cccc(Cl)c2)o1 (centres undefined)	.	-0.63	.	.
COc1cccc(N2CCN(CC(=O)Nc3ccc(SC(F)F)cc3)CC2)c1	0	.	63*	13
O=C(NC(=S)Nc1cccc(C(F)(F)F)c1)c1csnn1	1	8.8*	39	-4
CCOc1ccc2nc(Nc3nc4c(c(=O)[nH]3)CCC4)nc(C)c2c1	.	.	16	-5
O=c1[nH]cnc2c1sc1nc(-c3ccccc3)c3c(c12)CCCC3	1	.	7	13
CNc1ccc(/C=C(\CCC(=O)O)c2nc3ccccc3s2)cc1[N+](=O)[O-]	-1	0.035	-14	13
COc1cccc(C2CC(C(F)(F)F)n3ncc(C(=O)Nc4c(C)n(C)n(-c5ccccc5)c4=O)c3N2)c1 (centres undefined)	-1	.	3	-5
O=S(=O)(C/C(=C/CO)S(=O)(=O)c1ccccc1)c1ccccc1	-1	-8.2*	-8	-44
Cc1ccc2c(c1)c1c(n2CC(O)CNC2CCCCC2)CCCC1 (centres undefined)	0	-0.18	93*	-32
